Compounds without any hit were thinned out: in the full panel of roughly 83,000, 20% have a hit.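 Results are percent growth after 48 hours of single-concentration exposure. 100 means growth as in untreated cells, lower positive values show inhibition; negative values down to -100 show cell death.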 Values without a mark were called inactive. Activity calls are given as the source filed them. Rule for the calls: active = growth percent below 10; inactive = the rest.
Assays:
Assay in all cases: NCI-60 one-dose screen, 48 h (100 = growth as untreated, 0 = no growth, -100 = all killed)
SR leukemia = conditions: 10 µM unless noted
RPMI-8226 leukemia = conditions: 10 µM unless noted
OVCAR-8 ovarian = conditions: 10 µM unless noted
OVCAR-5 ovarian = conditions: 10 µM unless noted
OVCAR-4 ovarian = conditions: 10 µM unless noted
SK-OV-3 ovarian = conditions: 10 µM unless noted
IGROV1 ovarian = conditions: 10 µM unless noted
OVCAR-3 ovarian = conditions: 10 µM unless noted
HS 578T breast = conditions: 10 µM
NCI/ADR-RES ovarian = conditions: 10 µM unless noted
T-47D breast = conditions: 10 µM unless noted
BT-549 breast = conditions: 10 µM unless noted
MDA-MB-435 melanoma = conditions: 10 µM unless noted
SW-620 colon = conditions: 10 µM unless noted
MCF7 breast = conditions: 10 µM unless noted
HCT-116 colon = conditions: 10 µM unless noted
HCC-2998 colon = conditions: 10 µM unless noted
KM12 colon = conditions: 10 µM unless noted

| Structure (SMILES) | growth (SR leukemia) | growth (RPMI-8226 leukemia) | growth (OVCAR-8 ovarian) | growth (OVCAR-5 ovarian) | growth (OVCAR-4 ovarian) | growth (SK-OV-3 ovarian) | growth (IGROV1 ovarian) | growth (OVCAR-3 ovarian) | growth (HS 578T breast) | growth (NCI/ADR-RES ovarian) | growth (T-47D breast) | growth (BT-549 breast) | growth (MDA-MB-435 melanoma) | growth (SW-620 colon) | growth (MCF7 breast) | growth (HCT-116 colon) | growth (HCC-2998 colon) | growth (KM12 colon) |
| --- | --- | --- | --- | --- | --- | --- | --- | --- | --- | --- | --- | --- | --- | --- | --- | --- | --- | --- |
| CCN(CC)CCCC(C)Nc1cnc(C(=O)Nc2ccc(Cl)c3cccnc23)cn1 (stereo unspecified) | 1.42% (active) | 2.2% (active) | 27.3% | 53.3% | 51.3% | 79.5% | 44.2% | -23.7% (active) | 51.4% | 52.2% | -49.3% (active) | 80.1% | -57.8% (active) | 0.619% (active) | -2.14% (active) | -52.4% (active) | 32.6% | 30.3% |
| CNC(=O)c1cc(Oc2ccc(NC(=O)c3[nH]c(SC)nc3-c3ccc(F)cc3)cc2)ccn1 | 63.1% | 43.8% | 69.1% | 99.9% | 60.8% | 34.1% | 55% | 88.2% | 75.7% | 67.4% | 37% | 85.3% | 21.2% | 90.3% | 66.4% | 62.9% | 96.9% | 19.4% |
| COc1cc2nccc(Oc3ccc(NC(=O)C4(C(=O)Nc5ccc(F)cc5)CC4)cc3)c2cc1O | 41.3% | 52.8% | 73.7% | 80.8% | 37.1% | 86.5% | 52.1% | 78.7% | 42.7% | 71.7% | 55.3% | 79.9% | 52.6% | 34.4% | 51.2% | 52% | 79.3% | 22.5% |
| O=C(Nc1ccccc1Cl)Oc1ccc2ccccc2c1 | 71.1% | 97.8% | 84.1% | 89% | 101% | 93.5% | 77.9% | 96.6% | 115% | 101% | 88.5% | 133% | 105% | 103% | 84.4% | 95.3% | 95.1% | 95.9% |
| c1ccc(C(Nc2ccccn2)(c2ccccc2)c2ccccc2)cc1 | 97% | 34.7% | 70.4% | 77.6% | 79.9% | 67.5% | 88.7% | 82% | 93.4% | 63.3% | 72.7% | 99.2% | 96.5% | 84.4% | 62.4% | 65.7% | 82.6% | 71.9% |
| CCOc1ccc([C@@H]2[C@@H](Oc3ccccc3)C(=O)N2c2cc(OC)c(OC)c(OC)c2)cc1 | 5.44% (active) | 5.16% (active) | 24.2% | 43% | 43.9% | 29.6% | 21.5% | -8.31% (active) | 34.6% | 14% | 91.8% | -18.2% (active) | -25% (active) | 20.8% | 16.9% | -3.96% (active) | 16.2% | 11.5% |
| COc1ccc2[nH]c(C(=O)OCc3ccc4cccc(O)c4n3)cc2c1 | -3.51% (active) | -45.9% (active) | 0.942% (active) | -66.6% (active) | -59.2% (active) | 68.4% | -91.2% (active) | -84.8% (active) | -8.82% (active) | -18.9% (active) | -53.9% (active) | -79.3% (active) | -86.2% (active) | -72.8% (active) | -39% (active) | -77.7% (active) | -35.8% (active) | 10.7% |
| CC(COC(=O)c1ccccc1)N1CC2CCC(C1)O2 (stereo unspecified) | 93.2% | 99.1% | 93.9% | 101% | 107% | 96.1% | 113% | 104% | 105% | 111% | 103% | 105% | 98.1% | 97.6% | 102% | 106% | 110% | 109% |
| CN1CCN(Cc2ccc(NC(=O)c3cnc(F)c(C#Cc4cnc(N)c5ncccc45)c3)cc2C(F)(F)F)CC1 | 13.4% | 18.2% | 29.6% | 37.2% | 16.6% | 3.65% (active) | 13.9% | 46.2% | -10.1% (active) | 29.9% | 30.3% | 41.9% | 10.2% | 8.66% (active) | 42.6% | 7.2% (active) | 40.7% | 11.2% |
| COc1cc2c(cc1OCCCOc1cc3c(cc1OC)C(=O)N1CCC[C@H]1C=N3)C=CC(C)(C)O2 | 25.8% | 48% | 89.2% | 115% | 110% | 112% | 92.1% | 109% | 45.7% | 109% | 62.6% | -0.137% (active) | 101% | 18.1% | 39.3% | 61% | 100% | 109% |
| COc1cc2nccc(Oc3ccc(NC(=O)C4(C(=O)Nc5c(F)cc(F)cc5F)CC4)cc3)c2cc1Oc1ccc(N)cn1 | 58.5% | 50.1% | 69.7% | 70% | 28.4% | 81.3% | 28.1% | 75.3% | 25.8% | 82.3% | 29% | 74.2% | 3.8% (active) | 40.3% | 31.7% | 56.6% | 81.5% | 15.5% |
| O=[N+]([O-])c1cccc([I+]c2ccccc2)c1 | 16.6% | 27.9% | 35% | 96.1% | 58.4% | 54.9% | 31.5% | 58.7% | 49.6% | 77.5% | 50.1% | 63.3% | 72.7% | 40% | 37.6% | 47.7% | 67.2% | 60.5% |
| CC(CN1CCN(C)CC1)CN1c2ccccc2Sc2ccc(C(F)(F)F)cc21 (stereo unspecified) | -23.2% (active) | 71.3% | 71.9% | 68% | 54.5% | 92.4% | 10.9% | 42.9% | 60.7% | 52.8% | 63.4% | 61.4% | 27.3% | 22.6% | 46.4% | 21.6% | -16.7% (active) | 31.2% |
| CCCCc1n(Cc2ccc3ccccc3n2)cc[n+]1Cc1ccc2ccccc2n1 | 6.57% (active) | -20.3% (active) | 15% | 25.2% | 14% | 24.4% | 17.8% | 9.83% (active) | 41.5% | 97.9% | 6.69% (active) | 2.91% (active) | 7.37% (active) | 22.1% | 7.29% (active) | 9.88% (active) | 18.5% | 5.78% (active) |
| O=C(Nc1ccc(OS(=O)(=O)c2ccc(F)cc2)cc1)C12CC3CC(CC(C3)C1)C2 | 36.3% | 12.3% | 72.4% | 100% | 54.4% | 74.9% | 90.2% | 78.2% | 75.8% | 60.2% | 31.3% | 71.9% | 82.9% | 39.4% | 34% | 33.7% | 40.6% | 37.3% |
| CNCc1cccc2c1OCCOCCOCCC(C)S(=O)(=O)c1ccc(cc1)-c1cnc(N)c(n1)C(=O)N2 (stereo unspecified) | -19.2% (active) | 54.8% | 2.48% (active) | 115% | 75.5% | 23.2% | 28.2% | 25.7% | 0.126% (active) | 91.6% | 32.8% | 43.9% | 42.8% | 27.6% | 37.9% | -2.15% (active) | 79% | 47.5% |
| CC(C)[C@H](CN)NC[C@H](C)NS(=O)(=O)c1ccc(C(C)(C)C)cc1 | 110% | 90.4% | 97.5% | 106% | 87.5% | 105% | 97% | 103% | 87.9% | 104% | 80.5% | 81.2% | 99.7% | 94.2% | 90.2% | 86.2% | 105% | 101% |
